Assay outcomes deposited in PubChem by National Center for Advancing Translational Sciences (NCATS).
Hits are enriched below; roughly 6.2% of the tested compounds scored in any of these assays.
KB-V1 cytotox = KB-V1 MDR subline cytotoxicity | KB-V1 MDR cells viability, CellTiter-Glo, 72 h | Potency, µM (series often up to 46.1 µM), usual class: cytotoxic | AID 1347076 | actives 3.4% (n = 400,000); also: % is scaled to controls: 0 for no effect and ±100 for the full control effect; nearly all actives have a fitted effect of over 60% in size
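qHTS viability screen in drug-selected KB-V1 MDR cells: 72 h compound treatment at 37 degrees C, ATP luminescence end point.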
ATXN2 expr inh = reduces ATXN2 reporter expression in HEK-293 cells; actives 0.72% (n = 360,000); AID 1745845; Potency, µM (titrated, usually from 57 µM), without a hit: at the top dose activity change, negative = inhibition, actives largely listed as inhibitors; HEK-293 ATXN2-luciferase reporter, luminescence, 24 h; also: % is scaled to controls: 0 for no effect and ±100 for the full control effect; nearly all actives have a fitted effect of over 55% in size
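qHTS (up to 57 uM final) was run with 24 h compound exposure of reporter cells at 37 °C. Each well was multiplexed: SteadyGlo luminescence measured ATXN2-luciferase expression after a fluorogenic Gly-Phe-AFC viability readout (25 uM final).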
HT1080NT lethal = kills 2HG-producing HT-1080-NT fibrosarcoma cells. AID 686970. actives 1.6% (n = 360,000). HT-1080-NT fibrosarcoma viability, CellTiter-Glo ATP luminescence, 48 h. Potency, µM (highest dose often 46.1 µM), inactives show at the highest dose activity, negative = less viability, hits mostly cytotoxic;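 also: NT is the 2HG producing partner of a matched IDH1 knockdown line; 0% = DMSO-treated cells and -100% = media-only wells without cells; nearly all actives have a fitted effect of over 55% in size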
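Compounds were tested in concentration-response format on HT-1080-NT cells for 48 hours at 37 degrees C. Cell viability came from CellTiter-Glo luminescence; curves were classified by r2, response magnitude and activity.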
HT1080 IDH1KD tx = HT-1080 IDH1 knockdown cell toxicity (counter line); Potency, µM (series often up to 46.1 µM), inactives show at the highest dose activity, negative = toxicity, most hits filed as cytotoxic; actives 2% (n = 360,000); HT-1080 IDH1 knockdown viability, ATP luminescence, 48 h; AID 686971;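 also: 0% = DMSO wells and -100% = cell-free medium wells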
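Luminescent ATP read-out (CellTiter-Glo, 10 min at room temperature) after 48 h compound exposure at 37 °C gave viability of IDH1-knockdown HT-1080 cells. Activity was normalised to DMSO and cell-free wells, then fitted as concentration-response curves.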
S2 tox = cell viability loss in ATXN counter-screen. actives 0.49% (n = 400,000). Potency, µM (highest dose often 56.7 µM), hits mostly cytotoxic. S2 cells (HEK-293 line with an ATXN2-luciferase reporter) viability, CellTiter-Fluor protease fluorescence, 24 h; also: nearly all actives have a fitted effect of over 40% in size
KB-3-1 tox = KB-3-1 parental cell cytotoxicity; KB-3-1 viability, CellTiter-Glo ATP luminescence, 72 h; Potency, µM (doses to about 46.1 µM), hits mostly cytotoxic; actives 1.4% (n = 400,000); AID 1347075; also: % is scaled to controls: 0 for no effect and ±100 for the full control effect; nearly all actives have a fitted effect of over 60% in size
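Parental KB-3-1 viability, qHTS format: 72 h compound exposure, 37 °C; CellTiter-Glo; media-only wells and DMSO plates as controls; concentration-effect fits on corrected data.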
Numbers without * were called inactive; [ ] = another dose, or the depositor's remark. Calls follow the shape of the dose curve; as a rule, active = well fitted curve in the direction sought with a large enough effect; inconclusive = small, poorly fitted or top-dose-only effect, or another doubt; inactive = no such curve, though single readings can be large; an effect the other way counts as inactive or inconclusive. Potency is read from the fitted curve at half-maximal effect.

How did O=C(Nc1nc2ccccc2[nH]1)C1CCCO1 (centres undefined) do in these assays?
KB-V1 cytotox: inactive; ATXN2 expr inh: 25%; HT1080NT lethal: -7%; HT1080 IDH1KD tx: 3%[9.24 µM]; S2 tox: inactive; KB-3-1 tox: inactive

What do the screens show for `O=C(NCCOc1ccccc1)c1ccccc1Cl`?
KB-V1 cytotox: inconclusive; ATXN2 expr inh: 9%; HT1080NT lethal: 6%; HT1080 IDH1KD tx: 13%; KB-3-1 tox: inactive

How did CCOC(=O)c1[nH]c(C)c(CCC(=O)Nc2cc(C)ccc2OC)c1C do in these assays?
KB-V1 cytotox: inactive; ATXN2 expr inh: -17%; S2 tox: inactive; KB-3-1 tox: inactive

What do the screens show for `CCOc1ccc(NC(=O)c2cnc(N3CCCC3)nc2C)cc1`?
KB-V1 cytotox: inactive; ATXN2 expr inh: -3%; S2 tox: inconclusive; KB-3-1 tox: inactive

What do the screens show for `NNC(=O)c1ccc(C(=O)N(c2ccccc2)c2ccccc2)cc1`?
KB-V1 cytotox: inactive; KB-3-1 tox: inactive

What do the screens show for `COc1cc(C(=O)NCC(c2ccco2)N2CCCC2)ccc1OCc1c(C)noc1C` (centres undefined)?
KB-V1 cytotox: 10µM*; ATXN2 expr inh: 22%; HT1080NT lethal: 18%; HT1080 IDH1KD tx: 11%; S2 tox: inactive; KB-3-1 tox: inconclusive

How did CC(C)(C)OC(=O)N1CCC(c2c(C(=O)N3CCN(c4ccccn4)CC3)cnn2-c2ccc(F)cc2F)CC1 do in these assays?
KB-V1 cytotox: inactive; KB-3-1 tox: inactive

What do the screens show for `COc1cc2c(cc1OC)C(C)N(CC(=O)Nc1ccc(C)c(S(=O)(=O)N3CCOCC3)c1)CC2` (centres undefined)?
KB-V1 cytotox: inactive; HT1080NT lethal: 16µM*; HT1080 IDH1KD tx: inconclusive; S2 tox: inactive; KB-3-1 tox: inactive

Results for Cc1ccc(-c2ccc(CCC(=O)O)n2-c2cccc(C)c2C)cc1 ?
KB-V1 cytotox: inconclusive; ATXN2 expr inh: 15%; S2 tox: inactive; KB-3-1 tox: inactive

How did Cc1cccc(C)c1NS(=O)(=O)c1ccc(NC(=O)c2ccc(Cl)c([N+](=O)[O-])c2)cc1 do in these assays?
KB-V1 cytotox: inconclusive; HT1080NT lethal: inconclusive; HT1080 IDH1KD tx: inconclusive; S2 tox: 25µM*; KB-3-1 tox: inactive

How did CC(C)[C@H](N)C(=O)N[C@H]1CCC2C3CC=C4C[C@@H](O)CC[C@]4(C)C3CC[C@@]21C (some centres undefined) do in these assays?
KB-V1 cytotox: inactive; HT1080NT lethal: 18µM*; HT1080 IDH1KD tx: inconclusive; S2 tox: inconclusive; KB-3-1 tox: inactive

How did CN(C)CCNc1ccc2nnn3c4ccc(O)cc4c(=O)c1c23 do in these assays?
KB-V1 cytotox: inconclusive; ATXN2 expr inh: inconclusive; HT1080NT lethal: 23µM*; HT1080 IDH1KD tx: 21µM*; S2 tox: inconclusive; KB-3-1 tox: 7.3µM*

Results for O=C(C[n+]1ccncc1)c1ccc(Br)cc1 ?
KB-V1 cytotox: inactive; KB-3-1 tox: inactive

How did COc1ccccc1S(=O)(=O)Cc1ccc(C(=O)NC2CCCCC2)o1 do in these assays?
KB-V1 cytotox: 15µM*; ATXN2 expr inh: -13%; HT1080NT lethal: 10%; HT1080 IDH1KD tx: 3%; S2 tox: inactive; KB-3-1 tox: inactive

What do the screens show for `Cc1ccc(S(=O)(=O)NCC2CCC(C(=O)NCc3ccc(F)cc3)CC2)cc1` (centres undefined)?
KB-V1 cytotox: inactive; KB-3-1 tox: inconclusive

How did CCOC(=O)C1(Nc2nccs2)Sc2ccccc2NC1=O (centres undefined) do in these assays?
KB-V1 cytotox: inconclusive; ATXN2 expr inh: -19%; HT1080NT lethal: 10µM*; HT1080 IDH1KD tx: 8.2µM*; S2 tox: inconclusive; KB-3-1 tox: 5.8µM*

What do the screens show for `COc1ccc(-c2cc3c(=O)n(CC(=O)Nc4ccc(Br)c(C)c4)ccn3n2)cc1OC`?
KB-V1 cytotox: inactive; ATXN2 expr inh: 21%; S2 tox: inactive; KB-3-1 tox: inactive

How did O=C(Nc1cc(Sc2ccccn2)cc([N+](=O)[O-])c1)c1cccc(F)c1 do in these assays?
KB-V1 cytotox: 13µM*; ATXN2 expr inh: -10%; HT1080NT lethal: -25%; HT1080 IDH1KD tx: inconclusive; S2 tox: inconclusive; KB-3-1 tox: 13µM*

What do the screens show for `COc1c(Cl)cc(C(=O)O)cc1Cl`?
KB-V1 cytotox: inactive; ATXN2 expr inh: 9%; HT1080NT lethal: 0%; HT1080 IDH1KD tx: -5%; S2 tox: inactive; KB-3-1 tox: inactive

Results for CCN(CCC(=O)O)c1ccc(/C=C/c2ccnc3ccccc23)cc1 ?
KB-V1 cytotox: inactive; KB-3-1 tox: inactive

What do the screens show for `O=C(C[N+]12CCCc3cccc(c31)CCC2)c1ccc(Cl)c2ccccc12`?
KB-V1 cytotox: inactive; KB-3-1 tox: inactive

How did CCN(CC(=O)NCc1ccc(F)cc1)C(=O)COc1ccc2ccccc2c1 do in these assays?
KB-V1 cytotox: 15µM*; ATXN2 expr inh: 10%; HT1080NT lethal: -4%; HT1080 IDH1KD tx: 2%; S2 tox: inactive; KB-3-1 tox: inactive

What do the screens show for `Cc1cccc[n+]1CC(=O)/C=C1\N(C)c2ccccc2C1(C)C`?
KB-V1 cytotox: inactive; ATXN2 expr inh: -20%; HT1080NT lethal: -13%; HT1080 IDH1KD tx: inconclusive; S2 tox: inconclusive; KB-3-1 tox: 4.1µM*

Results for CC1CC(C)C[N+](=C2C=C(N3CCCC3)CC(C)(C)C2)C1 (centres undefined) ?
KB-V1 cytotox: inactive; ATXN2 expr inh: inconclusive; HT1080NT lethal: 9.2µM*; HT1080 IDH1KD tx: inconclusive; S2 tox: inconclusive; KB-3-1 tox: 5.8µM*

How did CCCCC(=O)NC(c1cccs1)c1cc(Cl)c2cccnc2c1O (centres undefined) do in these assays?
KB-V1 cytotox: inconclusive; HT1080NT lethal: inconclusive; HT1080 IDH1KD tx: inconclusive; S2 tox: inactive; KB-3-1 tox: inconclusive

How did CCCCCCSc1ccc(-c2nc3ccc(C)cn3c2NCCCC)cc1OC do in these assays?
KB-V1 cytotox: 21µM*; ATXN2 expr inh: 0%; HT1080NT lethal: 21µM*; HT1080 IDH1KD tx: inconclusive; S2 tox: 28µM*; KB-3-1 tox: inconclusive
